# L3MBTL1 block: L3MBTL1 (human) inhibition; Q9Y468; AlphaScreen L3MBTL1–H3K9me1 peptide binding; Potency, µM (doses to about 57.1 µM), without a hit: at the highest dose activity, negative = inhibition, usual class: inhibitors; 230,000 tested, 0.66% active; AID 485360; note: % is set by controls: 0 for no effect and ±100 for the full control effect; nearly all actives have a fitted effect of over 60% in size
#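 L3MBTL1 (50 nM) pre-complexed 30 min with biotinylated H3(1-15)K9me1 peptide (75 nM), then compounds added for 30 min at room temperature; AlphaScreen streptavidin donor/nickel chelate acceptor beads (10 ug/mL final) read after 30 min dark incubation.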
# BAZ2B block: inhibitors of human BAZ2B bromodomain; Q9UIF8; AlphaScreen BAZ2B-H3K14Ac peptide displacement; Potency, µM (doses to about 114 µM), for inactives: at the top dose activity change, negative = inhibition, hits mostly inhibitors; 360,000 tested, 4.4% active; note: % is set by controls: 0 for no effect and ±100 for the full control effect; nearly all actives have a fitted effect of over 60% in size
#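 Complex of BAZ2B and biotin-H3K14Ac (50 nM apiece) forms over 30 min at RT, then faces library compounds up to 110 uM for another 30 min; AlphaScreen beads added, 20 min dark incubation, luminescence read.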
# JMJD2A Tudor: blocks the human JMJD2A Tudor domain; O75164; AlphaScreen JMJD2A-Tudor / H3K4me3 peptide binding; Potency, µM (series often up to 114 µM), for inactives: at the highest dose activity change, negative = inhibition, actives largely listed as inhibitors; 390,000 tested, 4.4% active; AID 504339; note: % is set by controls: 0 for no effect and ±100 for the full control effect; nearly all actives have a fitted effect of over 50% in size
# Target sequence (O75164 whole entry, looked up, the tested form may be a part): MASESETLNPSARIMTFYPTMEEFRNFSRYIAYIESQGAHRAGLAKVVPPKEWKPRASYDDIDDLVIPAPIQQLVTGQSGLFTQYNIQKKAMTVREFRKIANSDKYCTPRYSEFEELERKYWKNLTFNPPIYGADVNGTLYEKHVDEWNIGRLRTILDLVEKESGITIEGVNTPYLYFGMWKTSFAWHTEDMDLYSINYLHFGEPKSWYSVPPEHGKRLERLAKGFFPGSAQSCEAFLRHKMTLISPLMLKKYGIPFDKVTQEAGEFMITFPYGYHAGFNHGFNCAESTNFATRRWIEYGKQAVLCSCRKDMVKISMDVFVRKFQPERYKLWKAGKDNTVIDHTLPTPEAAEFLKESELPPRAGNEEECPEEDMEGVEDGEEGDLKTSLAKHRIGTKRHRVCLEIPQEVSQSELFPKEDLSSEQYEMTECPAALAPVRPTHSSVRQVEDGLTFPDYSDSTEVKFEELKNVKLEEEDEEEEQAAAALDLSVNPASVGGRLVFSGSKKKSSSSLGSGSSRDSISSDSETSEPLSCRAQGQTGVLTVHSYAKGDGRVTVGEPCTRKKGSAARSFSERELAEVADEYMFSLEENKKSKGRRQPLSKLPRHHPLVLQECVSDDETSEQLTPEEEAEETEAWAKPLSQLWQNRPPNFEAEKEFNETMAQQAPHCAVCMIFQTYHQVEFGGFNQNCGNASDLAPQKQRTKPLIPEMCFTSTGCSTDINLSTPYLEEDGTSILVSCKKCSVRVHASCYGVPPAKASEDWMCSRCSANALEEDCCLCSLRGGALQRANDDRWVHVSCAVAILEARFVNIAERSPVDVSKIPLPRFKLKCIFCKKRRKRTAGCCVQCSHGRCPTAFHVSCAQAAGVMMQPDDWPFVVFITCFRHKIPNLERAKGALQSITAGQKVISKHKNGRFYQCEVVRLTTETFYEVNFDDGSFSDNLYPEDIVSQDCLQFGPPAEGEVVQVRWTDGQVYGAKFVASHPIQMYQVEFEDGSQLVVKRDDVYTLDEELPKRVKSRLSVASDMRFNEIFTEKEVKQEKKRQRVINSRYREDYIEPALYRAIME
# HP1b chromo inh: blocks HP1-beta chromodomain binding to methylated histone tails; P83916; AlphaScreen HP1-beta / biotin-H3K9me3 peptide binding; Potency, µM (top dose mostly 114 µM), for the others: at the top dose activity change, negative = inhibition, most hits filed as inhibitors; 390,000 tested, 0.56% active; AID 540317; note: nearly all actives have a fitted effect of over 70% in size
#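 AlphaScreen: HP1-beta (50 nM) preformed 30 min with biotin-H3(1-18)K9me3 peptide (50 nM) in PBS pH 7.4, 0.01% Tween-20. Compound added for 30 min at RT, then streptavidin donor/nickel chelate acceptor beads (10 ug/mL) for 30 min.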
# G9a block: G9a (human) methyltransferase inhibition. Q96KQ7. G9a H3K9 monomethylation, AlphaScreen, 2 h. Potency, µM (doses to about 102 µM), inactives show at the highest dose activity, negative = inhibition, actives largely listed as inhibitors. 350,000 tested, 8.8% active. AID 504332; note: % is set by controls: 0 for no effect and ±100 for the full control effect; nearly all actives have a fitted effect of over 75% in size
#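 Methyltransferase reactions run at room temperature for 2 h (20 nM enzyme, 500 nM biotin-H3K9 peptide, 20 uM SAM) after a 15 min compound preincubation; product detected by AlphaScreen beads and anti-H3K9me1 antibody.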
# Numbers without * were called inactive; u = inconclusive; x = no result given; [ ] = another dose, or the depositor's remark. The list is not random: actives were taken first. Their share in the collection is about 11%. Calls come from the whole dose curve; as a rule, active = well fitted inhibition curve with a large enough effect; inconclusive = small, poorly fitted or top-dose-only effect; inactive = no such curve, though single readings can be large or run the other way. Potency is the fitted concentration of half-maximal effect.
SMILES,L3MBTL1 block,BAZ2B block,JMJD2A Tudor,HP1b chromo inh,G9a block
CCc1cccc(NC(=O)Cn2c(=O)n(CC(=O)NCCc3ccccc3)c(=O)c3ccccc32)c1,x,u,-20%,18%,-17%[59 µM]
Nc1c(C(=O)CCC(=O)O)oc2ccc(Cl)cc12,x,5%,-18%,19%,56µM*
CC(C)C1Cc2c(sc3c2c(=O)n(-c2ccccc2)c2n[nH]c(=S)n32)CO1 (stereo not drawn),x,-18%,20µM*,3%,1.3µM*
COc1cc2c(cc1OC)C1=C(C#N)COCN1CC2,-5%,u,-2%[11.4 µM],-6%,14µM*
Cc1ccc2cc3c(N)c(C(=O)Nc4c(C)[nH]c(=O)[nH]c4=O)sc3nc2c1,-3%,u,-28%,33%,10µM*
Cc1ccsc1-c1nc(-c2ccccc2)c(-c2ccccc2)[nH]1,3%,-2%,7%,20%,43%[12.7 µM]
CN(C(=O)CSc1nnc(COc2ccccc2)o1)c1ccccc1,x,79µM*,-25%,31%,-23%[59 µM]
CCCC(=O)Nc1cc(OC)c(OC)cc1C(=O)O,x,2%,5%,31%,5%[59 µM]
Cc1c(NC(=O)c2cnc(Cl)c(Cl)c2)c(=O)n(-c2ccccc2)n1C,x,1%,-5%,36%,13%
COC(=O)CSc1nnc(CNS(=O)(=O)c2ccc(C)cc2)n1C,36%,20%,11%,27%,-29%
NC(=O)CSc1nnc(-c2ccccn2)n1Cc1ccco1,-9%,-38%,0%,17%,-34%
Cc1[nH]c2ccccc2c1C(=O)CSc1ccc(Cl)cc1,-1%[11.4 µM],-25%,22µM*,u,-30%
COCCNC(=O)CSc1cc(-c2ccccc2)c2ccc(OC)cc2n1,-5%,-15%,-24%,48%,22µM*
COc1ccc(-n2c(O)c(/C=N/NS(=O)(=O)c3ccc(C)cc3)c3ccccc3c2=O)cc1OC,-8%,u,u,8%,11µM*
COc1ccc(CCCc2nnc(SCC(=O)Nc3ccc(Cl)cc3)o2)cc1,x,-7%,u,22%,-34%[59 µM]
Cn1c(CSCc2ccc(F)cc2)nnc1SCC(=O)Nc1cccc(C(=O)O)c1,9%,0%,0%,27%,u
Cc1ccc(Cn2cc(S(=O)(=O)c3cccc(Cl)c3)c(=O)c3cc(F)c(N4CCOCC4)cc32)cc1,x,-1%,-1%,37%,-1%[59 µM]
COc1ccc(C(=O)Oc2c(CN3CCOCC3)cc(Cl)c3cccnc23)cc1,x,50µM*,u,34%,u
Cc1ccc2c(-c3csc(N)n3)c[nH]c2c1,x,-27%,x,x,45µM*
CCCN1C(=O)c2ccccc2NC1c1ccc(OC)c(COc2ccc([N+](=O)[O-])cc2)c1 (stereo not drawn),x,x,-23%[57.1 µM],3%[57 µM],x
Cc1cc(C)c(OCCCCNCc2ccccc2)c(Cl)c1,1%,56µM*,1.4µM*,-53%,35%[0.501 µM]
CSCCC1NC2(C(=O)Nc3c(Cl)cccc32)[C@@H]2C(=O)N(C3CCCC3)C(=O)[C@H]12 (stereo partly drawn),-21%,-24%,u,4%,71µM*
Cc1ccc(-c2nn(-c3ccccc3)cc2C(N)=O)o1,-9%,-35%,u,-13%,-50%[12.7 µM]
CCOC(=O)c1c(C)oc2nc(C)nc(NCCCN3CCN(c4cc(C)ccc4C)CC3)c12,x,4%[57.1 µM],-33%,18%,-18%[59 µM]
COc1ccc(CCNC(=O)CSc2ccccn2)cc1OC,x,u,-10%,9%,11µM*
SMILES,L3MBTL1 block,BAZ2B block,JMJD2A Tudor,HP1b chromo inh,G9a block
CN(C)CCNS(=O)(=O)c1ccc(N2CCc3ccccc32)c([N+](=O)[O-])c1,x,u,u,u,50µM*
O=C(Cn1c(=S)[nH]c2ccccc2c1=O)NCCc1ccccc1,7%,-4%,0%,39%,u
Cn1c(=O)c2c(-c3ccccc3)n3c4ccccc4nc(-c4ccccc4)c3c2n(C)c1=O,x,1%,4%,43%,4%[59 µM]
O=C(NC(C(=O)c1ccccc1)n1cnccc1=O)c1ccccc1 (stereo not drawn),2%,2%,-4%,57%,x
CC(OC(=O)CC1CCCCC1)C(=O)Nc1ccc(F)cc1 (stereo not drawn),6%,6%,7%,4%,3%
O=C(O)c1ccc(S(=O)(=O)/N=C2\C=C(Nc3ccccc3F)C(=O)c3ccccc32)cc1,x,22µM*,40µM*,40µM*,13µM*
CCOC(=O)c1ccc(NNC(=O)CC)c([N+](=O)[O-])c1,21%,-4%,-5%,26%,19%
CCC/C=C1/CCCOC(C(=O)NCC2CC2)(C(F)(F)F)C1 (stereo not drawn),x,x,-8%,39%,x
Cc1c(C)n(CCc2ccccc2)c2ncnc(NCCCO)c12,x,u,u,-8%,-33%[12.7 µM]
BrC(=C\c1ccccc1)/C=N/Nc1ccc2nncn2n1,x,45µM*,u,-28%,x
O=[N+]([O-])c1c(NCCCO)cc(Sc2nc3ccccc3s2)c2nonc12,23%,0%,56µM*,5%,u
Cc1ccc2c(C)c(C(=O)NCCc3ccco3)oc2c1C,x,-9%,-8%,15%,25%
CC(C)c1nnc(SCC(=O)NCCC2=CCCCC2)n1N,x,4%,-14%,u,8.9µM*
O=C1/C(=C\c2ccc(O)c(O)c2)N=C2CCCCCN12,u,u,3.2µM*,-4%,28µM*
O=C(c1ccccc1Cl)N1CCC(n2cccc2)CC1,-3%,u,-22%,-12%,x
COc1ccc(-c2ccc(SCC(=O)NCc3ccco3)nn2)cc1OC,-2%,11%,u,1%,-105%
CC(C)(c1ccccc1)c1ccc(OCCCN2CCNCC2)cc1,-21%,20µM*,1.1µM*,u,16µM*
CCOc1cc(C2c3c(oc4ccccc4c3=O)C(=O)N2Cc2ccc3c(c2)OCO3)ccc1O (stereo not drawn),x,3%,-9%,27%,4%[59 µM]
COc1ccc(C2C(C(=O)c3ccco3)=C(O)C(=O)N2CC2CCCO2)cc1OC (stereo not drawn),x,-36%,-31%,-28%,50µM*
C/C(=N\NC(=O)Cc1cccn1C)c1ccc2ccccc2c1,x,u,u,-2%,71µM*
O=C(CSc1ccccc1C(=O)NCc1ccccc1)NC12CC3CC(CC(C3)C1)C2,0%,-8%,-16%,26%,10µM*
CC(C)NC(=O)CSc1cn(CC(=O)N2CCCCCC2)c2ccccc12,x,-10%,-23%,-8%,-1%[59 µM]

# Compound activity from PubChem BioAssay.
